{"source": "the supplement of paper PMC6411743", "assay_in_all_cases": "NP40-soluble protein abundance relative to vehicle (solubility fold change) (ratio); higher = more soluble protein in presence of AMP-PNP", "key": {"DDX49": {"biological_target": "T1, DDX49 (UniProt Q9Y6V7)", "T1 sequence (whole entry)": "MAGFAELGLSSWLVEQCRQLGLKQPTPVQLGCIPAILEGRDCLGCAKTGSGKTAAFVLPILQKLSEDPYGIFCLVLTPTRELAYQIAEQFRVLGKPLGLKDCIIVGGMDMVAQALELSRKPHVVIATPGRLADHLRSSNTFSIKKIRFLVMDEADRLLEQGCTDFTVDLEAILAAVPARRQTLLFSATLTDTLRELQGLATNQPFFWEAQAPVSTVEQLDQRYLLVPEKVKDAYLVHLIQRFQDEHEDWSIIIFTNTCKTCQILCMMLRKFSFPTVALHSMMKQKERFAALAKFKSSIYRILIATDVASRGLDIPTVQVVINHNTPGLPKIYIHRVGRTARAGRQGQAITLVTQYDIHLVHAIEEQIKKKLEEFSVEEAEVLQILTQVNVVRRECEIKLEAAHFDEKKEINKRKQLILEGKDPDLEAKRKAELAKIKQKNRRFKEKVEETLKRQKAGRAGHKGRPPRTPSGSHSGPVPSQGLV", "in_short": "(§1)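 Each value is a fold change relative to the detergent-processed vehicle, calculated per replicate from vsn-normalised intensities. Jurkat crude lysate received eight concentrations (0.1 to 10 mM) for 10 min at room temperature and 3 min at 37 °C, then was solubilised in 0.8% NP40 with benzonase (60 min, 4 °C). The ultracentrifuged supernatant was TMT-labelled and run by LC-MS/MS in three independent experiments.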"}, "MAD1L1": {"biological_target": "T2, MAD1L1 (UniProt Q9Y6D9)", "T2 sequence (whole entry)": "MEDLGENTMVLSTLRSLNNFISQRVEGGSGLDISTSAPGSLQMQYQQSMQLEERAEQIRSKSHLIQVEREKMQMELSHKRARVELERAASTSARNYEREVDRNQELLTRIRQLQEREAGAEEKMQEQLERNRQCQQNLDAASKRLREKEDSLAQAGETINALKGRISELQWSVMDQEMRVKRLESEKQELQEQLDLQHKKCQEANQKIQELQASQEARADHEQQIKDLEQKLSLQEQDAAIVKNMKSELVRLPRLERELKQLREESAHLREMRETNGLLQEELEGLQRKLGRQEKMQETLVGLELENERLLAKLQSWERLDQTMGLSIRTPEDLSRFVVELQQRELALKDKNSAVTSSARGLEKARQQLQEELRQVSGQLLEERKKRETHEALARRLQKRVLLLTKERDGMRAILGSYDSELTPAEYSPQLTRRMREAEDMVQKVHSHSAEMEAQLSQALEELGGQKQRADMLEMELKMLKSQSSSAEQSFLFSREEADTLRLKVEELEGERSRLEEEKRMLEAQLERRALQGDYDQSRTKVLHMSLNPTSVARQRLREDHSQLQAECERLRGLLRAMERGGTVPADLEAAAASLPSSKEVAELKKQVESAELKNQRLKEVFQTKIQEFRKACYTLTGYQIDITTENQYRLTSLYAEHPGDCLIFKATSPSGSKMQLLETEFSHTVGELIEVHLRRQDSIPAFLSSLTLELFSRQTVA", "in_short": "as §1"}, "OAS3": {"biological_target": "T3, OAS3 (UniProt Q9Y6K5)", "T3 sequence (whole entry)": "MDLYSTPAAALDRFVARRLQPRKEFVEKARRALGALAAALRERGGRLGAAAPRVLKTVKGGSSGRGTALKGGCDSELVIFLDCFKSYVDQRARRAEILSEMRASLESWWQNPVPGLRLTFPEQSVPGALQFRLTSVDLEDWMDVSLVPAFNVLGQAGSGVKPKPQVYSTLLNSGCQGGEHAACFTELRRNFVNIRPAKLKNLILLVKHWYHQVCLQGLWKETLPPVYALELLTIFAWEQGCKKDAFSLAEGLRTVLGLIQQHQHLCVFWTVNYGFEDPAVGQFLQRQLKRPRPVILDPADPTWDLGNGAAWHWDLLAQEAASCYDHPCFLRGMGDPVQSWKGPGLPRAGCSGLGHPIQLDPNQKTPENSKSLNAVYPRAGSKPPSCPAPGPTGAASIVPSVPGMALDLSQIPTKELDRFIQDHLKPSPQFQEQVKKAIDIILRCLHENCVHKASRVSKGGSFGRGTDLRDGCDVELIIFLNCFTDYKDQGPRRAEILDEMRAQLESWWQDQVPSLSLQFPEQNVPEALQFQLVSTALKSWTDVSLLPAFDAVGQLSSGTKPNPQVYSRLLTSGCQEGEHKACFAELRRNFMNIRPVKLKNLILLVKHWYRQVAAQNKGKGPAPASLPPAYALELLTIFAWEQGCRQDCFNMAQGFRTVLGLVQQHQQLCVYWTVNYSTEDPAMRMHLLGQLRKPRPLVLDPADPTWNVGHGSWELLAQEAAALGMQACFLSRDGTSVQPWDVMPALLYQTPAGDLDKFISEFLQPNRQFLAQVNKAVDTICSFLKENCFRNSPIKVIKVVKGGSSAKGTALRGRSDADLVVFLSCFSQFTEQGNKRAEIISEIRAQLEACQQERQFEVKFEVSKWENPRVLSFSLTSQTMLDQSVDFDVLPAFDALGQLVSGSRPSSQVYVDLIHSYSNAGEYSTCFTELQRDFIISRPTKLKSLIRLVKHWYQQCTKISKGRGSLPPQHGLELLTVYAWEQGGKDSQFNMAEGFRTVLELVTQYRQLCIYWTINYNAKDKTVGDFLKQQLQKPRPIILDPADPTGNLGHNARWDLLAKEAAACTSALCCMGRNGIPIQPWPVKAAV", "in_short": "as §1"}, "S4R3R2": {"biological_target": "S4R3R2 (UniProt Q9NXR5)", "sequence (Q9NXR5 whole entry, one chain of several)": "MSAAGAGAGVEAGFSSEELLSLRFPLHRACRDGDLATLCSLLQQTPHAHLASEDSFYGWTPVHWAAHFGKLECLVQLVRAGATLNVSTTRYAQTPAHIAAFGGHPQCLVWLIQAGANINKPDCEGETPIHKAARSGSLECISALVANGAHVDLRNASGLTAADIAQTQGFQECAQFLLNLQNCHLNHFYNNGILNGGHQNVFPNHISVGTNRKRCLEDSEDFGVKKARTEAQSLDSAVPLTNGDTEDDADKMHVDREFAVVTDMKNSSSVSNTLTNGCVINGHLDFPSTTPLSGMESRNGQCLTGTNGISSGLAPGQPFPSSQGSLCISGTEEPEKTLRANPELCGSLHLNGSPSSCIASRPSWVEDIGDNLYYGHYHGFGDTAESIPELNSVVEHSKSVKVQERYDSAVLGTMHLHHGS", "in_short": "as §1"}}, "note": "± gives the standard deviation of the averaged measurements. About 6,200 targets were measured; listed, in parts, are those with the largest changes and a random draw of the rest."}
{"smiles": "Nc1ncnc2c1ncn2[C@@H]1O[C@H](COP(=O)(O)OP(=O)(O)NP(=O)(O)O)[C@@H](O)[C@H]1O", "note": "[adenylyl imidodiphosphate]", "values": [{"measurement": "NP40-soluble protein abundance", "setting": "DDX49; concentration: 1mM", "result": "1.09 ± 0.076"}, {"measurement": "NP40-soluble protein abundance", "setting": "DDX49; concentration: 2mM", "result": "1.13 ± 0.092"}, {"measurement": "NP40-soluble protein abundance", "setting": "DDX49; concentration: 4mM", "result": "1.15 ± 0.12"}, {"measurement": "NP40-soluble protein abundance", "setting": "DDX49; concentration: 6mM", "result": "1.13 ± 0.1"}, {"measurement": "NP40-soluble protein abundance", "setting": "DDX49; concentration: 8mM", "result": "1.15 ± 0.12"}, {"measurement": "NP40-soluble protein abundance", "setting": "DDX49; concentration: 10mM", "result": "1.24 ± 0.21"}, {"measurement": "NP40-soluble protein abundance", "setting": "MAD1L1; concentration: 1mM", "result": "1.02 ± 0.028"}, {"measurement": "NP40-soluble protein abundance", "setting": "MAD1L1; concentration: 2mM", "result": "1.03 ± 0.039"}, {"measurement": "NP40-soluble protein abundance", "setting": "MAD1L1; concentration: 4mM", "result": "1.02 ± 0.047"}, {"measurement": "NP40-soluble protein abundance", "setting": "MAD1L1; concentration: 6mM", "result": "0.986 ± 0.021"}, {"measurement": "NP40-soluble protein abundance", "setting": "MAD1L1; concentration: 8mM", "result": "0.983 ± 0.046"}, {"measurement": "NP40-soluble protein abundance", "setting": "MAD1L1; concentration: 10mM", "result": "1 ± 0.057"}, {"measurement": "NP40-soluble protein abundance", "setting": "OAS3; concentration: 1mM", "result": "1.01 ± 0.012"}, {"measurement": "NP40-soluble protein abundance", "setting": "OAS3; concentration: 2mM", "result": "1.02 ± 0.04"}, {"measurement": "NP40-soluble protein abundance", "setting": "OAS3; concentration: 4mM", "result": "1.02 ± 0.032"}, {"measurement": "NP40-soluble protein abundance", "setting": "OAS3; concentration: 6mM", "result": "0.998 ± 0.033"}, {"measurement": "NP40-soluble protein abundance", "setting": "OAS3; concentration: 8mM", "result": "1.02 ± 0.043"}, {"measurement": "NP40-soluble protein abundance", "setting": "OAS3; concentration: 10mM", "result": "0.998 ± 0.018"}, {"measurement": "NP40-soluble protein abundance", "setting": "S4R3R2; concentration: 1mM", "result": "1.04 ± 0.031"}, {"measurement": "NP40-soluble protein abundance", "setting": "S4R3R2; concentration: 2mM", "result": "1.05 ± 0.063"}, {"measurement": "NP40-soluble protein abundance", "setting": "S4R3R2; concentration: 4mM", "result": "1.02 ± 0.027"}, {"measurement": "NP40-soluble protein abundance", "setting": "S4R3R2; concentration: 6mM", "result": "1.01 ± 0.041"}, {"measurement": "NP40-soluble protein abundance", "setting": "S4R3R2; concentration: 8mM", "result": "0.983 ± 0.011"}, {"measurement": "NP40-soluble protein abundance", "setting": "S4R3R2; concentration: 10mM", "result": "0.983 ± 0.022"}]}
